These results are taken from PubChem BioAssay (EPA / NIEHS).

Several values for one entry are separate records, joined by “and”; a condition that tells them apart may be missing. Equal values may be shown once. Results filed as inconclusive are left out. Activity calls are given as the source filed them. Rule for the calls, unless noted: active = hit-call score of the fitted dose curve at least 0.9, where 1 is the maximum; inconclusive = response in the unintended direction; inactive = score below 0.9.

The target in assay [1] is human Peripheral-type Benzodiazepine Receptor (PBR), TSPO (gene 706) (UniProt P30536). In words: NVS_MP_hPBR: NovaScreen (NVS) Membrane Protein Assay for human Peripheral-type Benzodiazepine Receptor (PBR) (AID 2283331).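 Note: hits reduce radioligand binding relative to DMSO baseline.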 Put shortly:
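Radioligand displacement on human colonic cell membranes, 1 h incubation; bound radioactivity by filtration and scintillation counting. Primary screen in duplicate at 25 uM single concentration, actives followed up in concentration series; loss of binding versus DMSO.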

Assay [2] has as its target rat Peripheral-type Benzodiazepine Receptor (PBR), Tspo (gene 24230) (UniProt P16257). As to the kind of experiment: NVS_MP_rPBR: NovaScreen (NVS) Membrane Protein Assay for rat Peripheral-type Benzodiazepine Receptor (PBR) (AID 2283335). Put shortly: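 Radioligand displacement, rat kidney membrane prep, 1 h exposure, filter-based scintillation read; DMSO baseline, loss-of-signal scored. Primary screen at 25 uM in duplicate, actives followed up in concentration series.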

The target of assay [3] is rat Thyrotropin Releasing Hormone Receptor (TRH), Trhr (gene 25570) (UniProt Q01717). In words: NVS_GPCR_rTRH: NovaScreen (NVS) G Protein-Coupled Receptor Assay for rat Thyrotropin Releasing Hormone Receptor (TRH) (AID 2283329).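 Note: hit means lower bound tracer signal versus DMSO baseline.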 The method in brief:
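Cell-free radioligand binding on rat forebrain membranes; bound tracer measured by filter-based scintillation counting 4 hours after dosing. Loss of signal versus DMSO baseline indicates displacement; primary screen at 25 uM in duplicate, actives then run in concentration series.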

In assay [4] the target is human Androgen Receptor (AR), AR (gene 367) (UniProt P10275). In words: NVS_NR_hAR: NovaScreen (NVS) Nuclear Receptor Binding Assay for human Androgen Receptor (AR) (AID 2283332). The method in brief:
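LnCAP cell-free extract; radioligand displacement read by scintillation counting after 20 h. Primary screen single concentration 25 uM in duplicate, actives then run as concentration series; loss-of-signal fitted relative to DMSO baseline.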

Assay [5] addresses rat Gamma-Aminobutyric Acid Type A Receptor, Non-Selective (GABAR-NonSelective), Gabra1 (gene 29705) (UniProt P62813). In words: NVS_LGIC_rGABAR_NonSelective: NovaScreen (NVS) Ligand-Gated Ion Channel Assay for rat Gamma-Aminobutyric Acid Type A Receptor, Non-Selective (GABAR-NonSelective) (AID 2283326). The method in brief: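 Radioligand displacement on rat whole-brain extract, 1 h, filter scintillation readout; signal loss fitted versus DMSO. Primary screen in duplicate at 25 uM; hits (e.g. ≥30% inhibition) retested in concentration-response up to 50 uM.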

The target of assay [6] is Voltage-gated inwardly rectifying potassium channel KCNH2 (Homo sapiens) (UniProt Q12809). In words: NVS_IC_hKhERGCh: NovaScreen (NVS) Ion Channel Assay for human Potassium Channel ERG (KhERGCh) (AID 2283333). Put shortly: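 Cell-free radioligand competition binding on hERG protein extracted from CHO cells, read by filter-based scintillation counting 0.75 h after dosing. Primary screen at 25 uM in duplicate, actives followed in concentration series. Signal loss fitted versus DMSO.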

For assay [7], the target named is Glutamate receptor ionotropic, kainate 1 (Rattus norvegicus) (UniProt P22756). In words: NVS_IC_rKAR: NovaScreen (NVS) Ion Channel Assay for rat Kainic Acid Receptors (KAR) (AID 2283334; active = hit-call score of the fitted dose curve at least 0.9, where 1 is the maximum; inactive = score below 0.9). Put shortly: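 Radioligand displacement binding using rat forebrain membranes, 1 h incubation, filter-based scintillation counting. Screened in duplicate at 25 uM, with actives retested in concentration-response up to 50 uM; fitted against DMSO.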

Assay [8] deals with rat Glutamate, AMPA Site (AMPA), Gria1 (gene 50592) (UniProt P19490). In words: NVS_LGIC_rAMPA: NovaScreen (NVS) Ligand-Gated Ion Channel Assay for rat Glutamate, AMPA Site (AMPA) (AID 2283324). Put shortly:
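Rat forebrain membranes; radioligand binding read 1 h after dosing by filtration and scintillation counting. Duplicate single-point screen at 25 uM, then concentration-response to 50 uM for threshold hits (e.g. 30% inhibition); loss of signal vs DMSO.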

rat Peripheral-type Benzodiazepine Receptor (PBR), Tspo (gene 24230), sequence (P16257 whole entry, looked up): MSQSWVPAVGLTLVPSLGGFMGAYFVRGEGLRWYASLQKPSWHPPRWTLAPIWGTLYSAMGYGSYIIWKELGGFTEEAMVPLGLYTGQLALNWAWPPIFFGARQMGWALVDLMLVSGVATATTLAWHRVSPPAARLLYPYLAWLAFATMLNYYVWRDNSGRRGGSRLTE
human Peripheral-type Benzodiazepine Receptor (PBR), TSPO (gene 706), sequence (P30536 whole entry, looked up): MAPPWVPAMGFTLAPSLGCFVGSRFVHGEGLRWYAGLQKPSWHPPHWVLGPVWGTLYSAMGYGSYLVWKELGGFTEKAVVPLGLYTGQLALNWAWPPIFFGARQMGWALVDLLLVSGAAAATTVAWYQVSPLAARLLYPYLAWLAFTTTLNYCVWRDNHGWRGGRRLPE
rat Thyrotropin Releasing Hormone Receptor (TRH), Trhr (gene 25570), sequence (Q01717 whole entry, looked up): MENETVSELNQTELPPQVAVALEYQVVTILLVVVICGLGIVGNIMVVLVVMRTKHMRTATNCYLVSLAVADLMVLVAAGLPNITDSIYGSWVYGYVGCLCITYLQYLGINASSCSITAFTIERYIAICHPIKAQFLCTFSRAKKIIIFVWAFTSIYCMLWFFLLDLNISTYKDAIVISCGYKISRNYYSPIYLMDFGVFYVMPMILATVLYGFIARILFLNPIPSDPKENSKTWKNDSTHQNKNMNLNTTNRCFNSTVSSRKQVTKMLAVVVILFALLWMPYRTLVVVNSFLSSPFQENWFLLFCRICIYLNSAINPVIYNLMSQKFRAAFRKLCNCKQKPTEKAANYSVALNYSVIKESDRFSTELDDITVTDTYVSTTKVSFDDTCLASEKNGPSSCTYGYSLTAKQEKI
rat Gamma-Aminobutyric Acid Type A Receptor, Non-Selective (GABAR-NonSelective), Gabra1 (gene 29705), sequence (P62813 whole entry, looked up): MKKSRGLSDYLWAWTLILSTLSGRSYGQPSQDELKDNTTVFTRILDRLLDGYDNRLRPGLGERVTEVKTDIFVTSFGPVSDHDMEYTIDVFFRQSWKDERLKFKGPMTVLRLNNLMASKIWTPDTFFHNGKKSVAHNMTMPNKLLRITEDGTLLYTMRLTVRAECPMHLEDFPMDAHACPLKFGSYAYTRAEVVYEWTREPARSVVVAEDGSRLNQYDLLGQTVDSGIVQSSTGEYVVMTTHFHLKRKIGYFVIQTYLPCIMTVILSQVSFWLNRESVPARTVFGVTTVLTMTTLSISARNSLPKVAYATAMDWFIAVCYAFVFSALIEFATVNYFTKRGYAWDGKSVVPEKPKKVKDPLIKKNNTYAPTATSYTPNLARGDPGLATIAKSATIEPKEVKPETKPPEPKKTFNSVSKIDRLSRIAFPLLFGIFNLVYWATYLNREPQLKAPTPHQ
human Androgen Receptor (AR), AR (gene 367), sequence (P10275 whole entry, looked up): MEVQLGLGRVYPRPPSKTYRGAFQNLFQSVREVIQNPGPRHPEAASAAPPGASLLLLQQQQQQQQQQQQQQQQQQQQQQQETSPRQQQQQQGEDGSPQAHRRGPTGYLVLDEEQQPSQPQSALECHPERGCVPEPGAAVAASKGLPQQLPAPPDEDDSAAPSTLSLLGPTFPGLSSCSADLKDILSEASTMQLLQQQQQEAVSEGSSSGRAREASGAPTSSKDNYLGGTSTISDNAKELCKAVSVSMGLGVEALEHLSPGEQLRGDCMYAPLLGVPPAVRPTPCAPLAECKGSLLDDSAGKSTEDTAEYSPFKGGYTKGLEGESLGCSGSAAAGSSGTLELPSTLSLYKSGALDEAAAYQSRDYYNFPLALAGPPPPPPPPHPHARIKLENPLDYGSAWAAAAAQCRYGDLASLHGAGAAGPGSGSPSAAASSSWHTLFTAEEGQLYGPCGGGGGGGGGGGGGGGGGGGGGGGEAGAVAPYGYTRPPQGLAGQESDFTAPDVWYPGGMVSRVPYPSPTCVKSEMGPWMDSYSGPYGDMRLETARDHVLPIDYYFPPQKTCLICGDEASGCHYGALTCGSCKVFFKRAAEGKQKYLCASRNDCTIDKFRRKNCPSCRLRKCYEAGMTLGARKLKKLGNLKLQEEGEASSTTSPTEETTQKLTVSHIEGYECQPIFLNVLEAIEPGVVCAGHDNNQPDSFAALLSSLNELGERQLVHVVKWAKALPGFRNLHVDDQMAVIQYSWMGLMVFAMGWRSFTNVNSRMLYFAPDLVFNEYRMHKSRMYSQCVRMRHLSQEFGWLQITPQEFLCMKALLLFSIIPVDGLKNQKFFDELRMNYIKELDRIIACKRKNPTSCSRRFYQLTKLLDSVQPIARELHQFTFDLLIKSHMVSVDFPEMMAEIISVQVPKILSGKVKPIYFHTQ
rat Glutamate, AMPA Site (AMPA), Gria1 (gene 50592), sequence (P19490 whole entry, looked up): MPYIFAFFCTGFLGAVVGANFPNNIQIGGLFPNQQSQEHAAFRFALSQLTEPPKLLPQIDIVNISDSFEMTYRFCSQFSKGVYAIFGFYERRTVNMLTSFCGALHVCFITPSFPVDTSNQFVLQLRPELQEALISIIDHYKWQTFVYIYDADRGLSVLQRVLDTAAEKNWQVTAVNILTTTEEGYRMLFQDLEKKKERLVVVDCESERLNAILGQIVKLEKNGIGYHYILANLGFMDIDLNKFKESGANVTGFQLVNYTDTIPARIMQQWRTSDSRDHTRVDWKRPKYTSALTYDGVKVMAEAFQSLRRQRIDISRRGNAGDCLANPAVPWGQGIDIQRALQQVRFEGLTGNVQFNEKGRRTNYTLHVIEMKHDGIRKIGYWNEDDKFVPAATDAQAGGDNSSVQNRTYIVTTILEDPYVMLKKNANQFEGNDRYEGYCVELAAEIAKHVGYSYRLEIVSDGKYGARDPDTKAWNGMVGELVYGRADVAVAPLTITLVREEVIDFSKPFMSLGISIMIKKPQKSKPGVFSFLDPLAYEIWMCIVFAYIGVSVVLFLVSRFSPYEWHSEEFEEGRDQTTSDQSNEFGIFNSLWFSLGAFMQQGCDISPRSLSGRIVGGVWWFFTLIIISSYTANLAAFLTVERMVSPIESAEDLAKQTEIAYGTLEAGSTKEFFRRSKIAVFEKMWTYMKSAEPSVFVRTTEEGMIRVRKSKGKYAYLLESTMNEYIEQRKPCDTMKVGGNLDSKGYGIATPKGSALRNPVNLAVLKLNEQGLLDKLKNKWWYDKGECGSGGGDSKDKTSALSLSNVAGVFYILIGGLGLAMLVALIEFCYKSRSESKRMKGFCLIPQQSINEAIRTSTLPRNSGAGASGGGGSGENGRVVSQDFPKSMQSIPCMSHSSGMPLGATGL
Voltage-gated inwardly rectifying potassium channel KCNH2 (Homo sapiens), sequence (Q12809 whole entry, looked up): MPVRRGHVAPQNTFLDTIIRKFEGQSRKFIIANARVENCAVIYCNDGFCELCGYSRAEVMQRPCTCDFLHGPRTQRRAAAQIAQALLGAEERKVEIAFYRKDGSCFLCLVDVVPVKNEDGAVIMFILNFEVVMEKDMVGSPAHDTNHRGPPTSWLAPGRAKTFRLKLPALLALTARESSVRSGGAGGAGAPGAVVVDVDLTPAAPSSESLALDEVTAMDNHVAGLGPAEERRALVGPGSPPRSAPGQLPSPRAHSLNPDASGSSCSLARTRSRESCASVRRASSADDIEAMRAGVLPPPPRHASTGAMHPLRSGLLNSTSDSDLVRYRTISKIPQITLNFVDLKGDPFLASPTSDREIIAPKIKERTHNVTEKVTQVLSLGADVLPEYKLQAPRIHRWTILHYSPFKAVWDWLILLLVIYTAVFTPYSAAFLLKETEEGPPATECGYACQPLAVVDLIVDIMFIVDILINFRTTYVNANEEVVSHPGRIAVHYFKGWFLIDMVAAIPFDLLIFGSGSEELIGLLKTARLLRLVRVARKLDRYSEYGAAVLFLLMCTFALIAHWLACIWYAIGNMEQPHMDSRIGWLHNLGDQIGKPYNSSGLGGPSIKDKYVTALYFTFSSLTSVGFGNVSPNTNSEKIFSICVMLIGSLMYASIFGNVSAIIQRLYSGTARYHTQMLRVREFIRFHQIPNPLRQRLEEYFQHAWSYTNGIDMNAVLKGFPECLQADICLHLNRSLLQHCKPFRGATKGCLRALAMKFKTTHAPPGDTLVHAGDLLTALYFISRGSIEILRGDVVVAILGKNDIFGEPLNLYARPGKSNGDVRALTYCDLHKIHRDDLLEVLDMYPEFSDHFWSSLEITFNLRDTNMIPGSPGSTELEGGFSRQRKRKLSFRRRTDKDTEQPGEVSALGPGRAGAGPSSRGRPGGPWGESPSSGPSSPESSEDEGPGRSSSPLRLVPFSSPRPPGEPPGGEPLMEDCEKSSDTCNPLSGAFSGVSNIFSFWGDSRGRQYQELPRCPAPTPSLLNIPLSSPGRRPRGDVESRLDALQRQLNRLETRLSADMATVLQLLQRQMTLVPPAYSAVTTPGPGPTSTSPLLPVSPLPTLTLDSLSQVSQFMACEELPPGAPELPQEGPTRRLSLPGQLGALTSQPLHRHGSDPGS

On to `CCCCOC(=O)[C@@H](C)Oc1ccc(Oc2ccc(C(F)(F)F)cn2)cc1`, for which the result in assay [1] and in assay [2] was inactive.

Consider `O=C(c1ccc(O)cc1O)c1ccc(O)cc1O`, for which the compound was classed as inactive in assay [3]. Moreover, the AC50 in assay [4] is 1.39 µM (active).

For the compound `O=C(c1ccccc1)C1CCCCC1`, the compound was called inactive in assay [3].

For the compound `CSC(=O)c1cccc2nnsc12`, the outcome in assay [4] was inactive.

For the compound `COC(=O)CSc1cc(N=c2sc(=O)n3n2CCCC3)c(F)cc1Cl`, the outcome in assay [5], in assay [1] and in assay [2] was inactive.

Consider `CC(=O)[C@H]1CC[C@H]2[C@@H]3CCC4=CC(=O)CC[C@]4(C)[C@H]3CC[C@]12C`, for which the concentration at half-maximal activity (AC50) in assay [1] was 1.75 µM (active) and 1.51 µM (active) and 4.64 µM (active).

Take `c1ccc(Nc2ccccc2)cc1`: the compound was called inactive in assay [5].

Take `C=CCOC(Cn1ccnc1)c1ccc(Cl)cc1Cl` (stereo not given): the AC50 in assay [3] is 17 µM (active); in assay [1], 10.6 µM (active); in assay [6], 12.5 µM (active); in assay [2] it was 8.58 µM (active). Besides, the result in assay [7] was inactive.

`CC1(C)C(C=C(Cl)Cl)C1C(=O)OCc1cccc(Oc2ccccc2)c1` (stereo not given): the call in assay [3] and in assay [2] was inactive. In assay [1], the AC50 is 40.2 µM (active).

In the case of `CCOC(=O)C(C)Oc1ccc(Oc2cnc3cc(Cl)ccc3n2)cc1` (stereo not given), the outcome in assay [5] was inactive.

Consider `N#CSCSc1nc2ccccc2s1`, for which the AC50 in assay [2] was 11.1 µM (active) and 9.24 µM (active).

In the case of `CCCCOCCOCCOCc1cc2c(cc1CCC)OCO2`, the AC50 was 26.9 µM (active) in assay [1] and 12.3 µM (active) in assay [2].

For the compound `CCCCCOC(=O)COc1cc(N2C(=O)C3=C(CCCC3)C2=O)c(F)cc1Cl`, the compound was classed as inactive in assay [8]. Also, the AC50 was 2.72 µM (active) in assay [1] and 1.23 µM (active) in assay [2].

Take `Oc1ccc(C(c2ccc(O)cc2)C(Cl)(Cl)Cl)cc1`: the call in assay [8] and in assay [1] was inactive. In addition, the AC50 in assay [2] was 4.65 µM (active).

Regarding `CCOC(=O)NCCOc1ccc(Oc2ccccc2)cc1`, the compound was classed as inactive in assay [1].

For orientation: AC50 means the concentration at which the activity in the assay is half-maximal.
